Source: PubChem BioAssay AID1159580 (chemical genetic matrix, 2015)
Out of some 5,500 compounds screened, about 2,000 (36%) were called active. Not shown: some 18% with an inconclusive outcome. Cut-off read from the data, not from the text of the source: active = normalized growth mostly below about 0.91 (no sharp cut-off); inconclusive = no clear call, values can overlap the other calls; inactive = mostly above about 0.92. The list shows a part of the results.

Assay: chemical genetic growth profiling, strain panel (AID 1159580);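 note: tested at 20 µM; growth read once vehicle control cultures reached saturation at 30 °C; 1 = growth at the plate median or of vehicle wells; lower values mean less growth of the strain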
Conditions: S. cerevisiae deletion strains, growth OD
[1] = locus YAL040C, strain CLN3, active compounds read low
[2] = locus YCL061C, strain MRC1 (second series), active compounds read low
[3] = locus YDR363W, strain ESC2, active compounds read low
[4] = locus YER002W, strain NOP16, active compounds read low
[5] = locus YMR263W, strain SAP30, active compounds read low
[6] = locus YNL175C, strain NOP13, active compounds read low
[7] = locus YNL197C, strain WHI3, active compounds read low
[8] = locus YNL224C, strain SQS1, active compounds read low
[9] = locus YOR083W, strain WHI5 (second series), active compounds read low
[10] = locus YPL055C, strain LGE1, active compounds read low
[11] = locus YPL241C, strain CIN2, active compounds read low

Measured: normalized growth

S=C=Nc1cccc(C2(N3CCCCC3)CCCCC2)c1
inactive: locus YAL013W, strain DEP1, active compounds read low 0.993 | [1] 0.998 | [2] 0.998 | [3] 0.993 | [4] 1.01 | locus YJR075W, strain HOC1, active compounds read low 0.984 | [5] 1 | locus YMR307W, strain GAS1, active compounds read low 1 | locus YNL153C, strain GIM3, active compounds read low 0.968 | [6] 0.994 | [7] 1.08 | [8] 1.04 | [9] 1 | [10] 0.939 | [11] 1

CC1(C)CCC(NC(=O)[C@@H](N)CCC(=O)O)CC1
inactive: [1] 1.02 | [2] 0.999 | [3] 1.02 | [4] 0.995 | locus YGR078C, strain PAC10, active compounds read low 1.02 | [5] 0.999 | [6] 1.01 | [7] 0.998 | [8] 0.999 | locus YNL322C, strain KRE1, active compounds read low 1.01 | [9] 1 | [10] 1.02 | [11] 0.996
